From PubChem BioAssay (NCATS)
Records with an inconclusive call do not appear. Calls of active or inactive are those of the source. Calls come from the whole dose curve; as a rule, active = well fitted curve in the direction sought with a large enough effect; inconclusive = small, poorly fitted or top-dose-only effect, or another doubt; inactive = no such curve, though single readings can be large; an effect the other way counts as inactive or inconclusive.

Legend:
[1] = Quantitative highthroughput screen to assess conditional lethalithy of NOMO1 cells grown in RPMI1640 with untreated serum (RPMI+s) (AID 1963876); note: nearly all actives have a fitted effect of over 35% in size;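 for viability: 100% = DMSO wells and 0% = empty wells without cells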
Procedure, shortened: (§1)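 Each medium arm—HPLM with 10% dialyzed FBS, or RPMI1640 with 5 mM glucose and 10% untreated or dialyzed FBS—was screened against an 11-point, 3-fold compound titration for 48 h at 37 °C, with CellTiter-Glo luminescence as endpoint.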

[2] = Quantitative highthroughput screen to assess conditional lethalithy of NOMO1 cells grown in RPMI1640 with dialyzed fetal bovine serum (RPMI+ds) (AID 1963877); note: nearly all actives have a fitted effect of over 30% in size;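 for viability: series mostly up to about 46 µM; 100% = DMSO control wells and 0% = empty wells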
Procedure, shortened: as §1

[3] = Quantitative highthroughput screen to assess conditional lethalithy of NOMO1 cells grown in Human Plasma-Like Medium with dialyzed fetal bovine serum (HPLM+ds) (AID 1963878); note: nearly all actives have a fitted effect of over 35% in size;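 for viability: 100% = DMSO wells and 0% = empty wells on each plate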
Procedure, shortened: as §1

[4] = Quantitative highthroughput screen to assess conditional lethalithy of P12 Ichikawa cells grown in Human Plasma-Like Medium with dialyzed fetal bovine serum (HPLM+ds) (AID 1963879); settings: Potency: viability; note: nearly all actives have a fitted effect of over 35% in size; for viability: series mostly up to about 46 µM
Procedure, shortened: as §1

[5] = Quantitative highthroughput screen to assess conditional lethalithy of P12 Ichikawa cells grown in RPMI1640 with dialyzed fetal bovine serum (RPMI+ds) (AID 1963880); settings: Potency: P12-Ichikawa viability; note: nearly all actives have a fitted effect of over 35% in size;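 for viability: 100% = DMSO wells and 0% = empty wells on each plate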
Procedure, shortened: as §1

[6] = Quantitative highthroughput screen to assess conditional lethalithy of P12 Ichikawa cells grown in RPMI1640 with untreated serum (RPMI+s) (AID 1963881); settings: Potency: viability; note: nearly all actives have a fitted effect of over 35% in size;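 for viability: series mostly up to about 46 µM; 100% = DMSO wells and 0% = empty wells without cells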
Procedure, shortened: as §1

[7] = Quantitative highthroughput screen to assess conditional lethalithy of SEM cells grown in Human Plasma-Like Medium with dialyzed fetal bovine serum (HPLM+ds) (AID 1963882); note: nearly all actives have a fitted effect of over 35% in size; for viability: series mostly up to about 46 µM
Procedure, shortened: as §1

[8] = Quantitative highthroughput screen to assess conditional lethalithy of SEM cells grown in RPMI1640 with unreated serum (RPMI+s) (AID 1963883); note: nearly all actives have a fitted effect of over 35% in size;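 for viability: 100% = DMSO wells and 0% = empty wells without cells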
Procedure, shortened: as §1

[9] = Quantitative highthroughput screen to assess conditional lethalithy of SEM cells grown in RPMI1640 with dialyzed fetal bovine serum (RPMI+ds) (AID 1963884); note: nearly all actives have a fitted effect of over 35% in size;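 for viability: series mostly up to about 46 µM; 100% = DMSO control wells and 0% = empty wells without cells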
Procedure, shortened: as §1

[10] = Cellular viability qHTS for adrenocortical cancer (ACC) cell line SW-13 (AID 1963989); settings: SW-13 ACC cells viability, CellTiter-Glo, 48 h; activity (max response): hits give low values; note: nearly all actives have a fitted effect of over 65% in size;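 for activity (max response): cells grown in serum-free medium with ITS supplement; % is set by controls: 0 for no effect and ±100 for the full control effect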
Procedure, shortened: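 Compound titrations (up to 46 uM final, in DMSO) were applied to SW-13 cells for 48 h at 37C/5% CO2. Reading used CellTiter-Glo after 20 min at room temperature; fitted curves yielded IC50 and efficacy.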

[11] = Cellular viability qHTS for adrenocortical cancer (ACC) cell line NCI-H295R (AID 1963990); note: nearly all actives have a fitted effect of over 60% in size
Procedure, shortened: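 Readout: CellTiter-Glo luminescence, 20 min RT. Exposure: 48 h, 37C/5% CO2. Cells: NCI-H295R, ITS-DMEM serum-free. Range: up to 46 uM. Analysis: 4PL fit, IC50 plus efficacy.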
Potency is the fitted concentration of half-maximal effect.

C[C@H](O)[C@@H]1C(=O)N2C(C(=O)O)=C(S[C@@H]3CN[C@H](CNS(N)(=O)=O)C3)[C@@H](C)[C@@H]12
inactive: Potency [1] | Potency [2] | Potency [3] | Potency [4] | Potency [5] | Potency [6] | Potency [7] | Potency [8] | Potency [9] | activity (max response) [10] 8.99% | Potency [11]

O=c1ccn([C@@H]2O[C@H](CO)[C@H](O)[C@H]2O)c(=O)[nH]1
inactive: Potency [1] | Potency [2] | Potency [3] | Potency [4] | Potency [5] | Potency [6] | Potency [7] | Potency [8] | Potency [9]

COc1ccc2c3c1OC1C[C@@H](O)C=C[C@@]31CCN(C)C2 (stereo partly drawn)
inactive: Potency [1] | Potency [2] | Potency [3] | Potency [4] | Potency [5] | Potency [6] | Potency [7] | Potency [8] | Potency [9]

CC1(C)SCCN(S(=O)(=O)c2ccc(OCC#CCO)cc2)[C@@H]1C(=O)NO
inactive: Potency [1] | Potency [2] | Potency [3] | Potency [4] | Potency [5] | Potency [6] | Potency [7] | Potency [8] | Potency [9]

COc1cccc2c1C(=O)c1c(O)c3c(c(O)c1C2=O)C[C@@](O)(C(=O)CO)C[C@H]3O[C@H]1C[C@H](N)[C@H](O)[C@H](C)O1
active: Potency [1] 2.96 µM | Potency [2] 2.96 µM | Potency [3] 2.35 µM | Potency [4] 1.66 µM | Potency [5] 2.09 µM | Potency [6] 1.32 µM | Potency [7] 0.469 µM | Potency [8] 0.418 µM | Potency [9] 0.372 µM

COC(=O)C1=C(C)NC(C)=C(C(=O)OC(C)C)C1c1cccc2nonc12 (stereo not drawn)
inactive: Potency [1] | Potency [2] | Potency [3] | Potency [4] | Potency [5] | Potency [6] | Potency [7] | Potency [8] | Potency [9] | activity (max response) [10] 6.25%

COc1ccc(-c2cc(=O)c3c(O)cc(O[C@@H]4O[C@H](CO[C@@H]5O[C@@H](C)[C@H](O)[C@@H](O)[C@@H]5O)[C@@H](O)[C@H](O)[C@@H]4O)cc3o2)cc1O
inactive: Potency [1] | Potency [2] | Potency [3] | Potency [4] | Potency [5] | Potency [6] | Potency [7] | Potency [8] | Potency [9]

C#C[C@]1(O)CC[C@H]2[C@H]3CCc4cc(OC)ccc4[C@H]3CC[C@@]21C
inactive: Potency [1] | Potency [2] | Potency [3] | Potency [4] | Potency [5] | Potency [6] | Potency [7] | Potency [8] | Potency [9]

CC(C)c1ccc(Cn2ccc3c4c(N)nc(NC5CC5)nc4ccc32)cc1
active: Potency [1] 10.5 µM | Potency [2] 5.9 µM | Potency [3] 1.05 µM | Potency [4] 3.72 µM | Potency [5] 2.64 µM | Potency [6] 4.69 µM | Potency [7] 1.66 µM | Potency [8] 3.72 µM | Potency [9] 3.72 µM | Potency [10] 0.398 µM | Potency [11] 1.12 µM

CN[C@@H]1C[C@H]2O[C@@](C)([C@H]1OC)n1c3ccccc3c3c4c(c5c6ccccc6n2c5c31)C(=O)N[C@H]4O
active: Potency [1] 0.833 µM | Potency [2] 1.05 µM | Potency [3] 0.59 µM | Potency [4] 0.743 µM | Potency [5] 0.59 µM | Potency [6] 0.418 µM | Potency [7] 0.332 µM | Potency [8] 0.332 µM | Potency [9] 0.526 µM

OC[C@H]1O[C@@H](n2cnc3c2NC=NC[C@@H]3O)C[C@H]1O
inactive: Potency [1] | Potency [2] | Potency [3] | Potency [4] | Potency [5] | Potency [6] | Potency [7] | Potency [8] | Potency [9]

CC(C=CC1=C(C)CCCC1(C)C)=CC=CC(C)=CC(=O)Nc1ccc(O)cc1
active: Potency [1] 30.3 µM | Potency [2] 17.1 µM | Potency [3] 15.2 µM | Potency [4] 6.05 µM | Potency [5] 2.7 µM | Potency [6] 6.05 µM | Potency [7] 3.4 µM | Potency [8] 6.05 µM | Potency [9] 3.03 µM

CCC1=C(C)CN(C(=O)NCCc2ccc(S(=O)(=O)NC(=O)NC3CCC(C)CC3)cc2)C1=O (stereo not drawn)
inactive: Potency [1] | Potency [2] | Potency [3] | Potency [4] | Potency [5] | Potency [6] | Potency [7] | Potency [8] | Potency [9] | activity (max response) [10] -7.59% | Potency [11]

CC(C)[C@H](C(=O)Nc1ccc(C(=O)NO)cc1)c1ccccc1
active: Potency [1] 3.32 µM | Potency [2] 2.64 µM | Potency [3] 2.64 µM | Potency [4] 2.35 µM | Potency [5] 2.35 µM | Potency [6] 2.09 µM | Potency [7] 1.48 µM | Potency [8] 1.66 µM | Potency [9] 1.48 µM

O=C(Nc1ccc(F)c(C(F)(F)F)c1)Nc1nnc(-c2ccncc2)s1
inactive: Potency [1] | Potency [2] | Potency [3] | Potency [4] | Potency [5] | Potency [6] | Potency [7] | Potency [8] | Potency [9] | activity (max response) [10] 4.96% | Potency [11]

Cc1cc(Nc2cc(N3CCN(C)CC3)nc(C=Cc3ccccc3)n2)n[nH]1
active: Potency [1] 3.03 µM | Potency [2] 3.4 µM | Potency [3] 3.03 µM | Potency [4] 2.15 µM | Potency [5] 2.7 µM | Potency [6] 3.03 µM | Potency [7] 0.54 µM | Potency [8] 0.54 µM | Potency [9] 0.429 µM

C[C@]12C=CC(=O)N[C@@H]1CC[C@H]1[C@H]3CC[C@@H](C(=O)Nc4cc(C(F)(F)F)ccc4C(F)(F)F)[C@@]3(C)CC[C@@H]12
inactive: Potency [1] | Potency [2] | Potency [3] | Potency [4] | Potency [5] | Potency [6] | Potency [7] | Potency [8] | Potency [9]

O=C(NCCS(=O)(=O)c1ccc(C(F)(F)F)cn1)c1ccc(Cl)cc1
inactive: Potency [1] | Potency [2] | Potency [3] | Potency [4] | Potency [5] | Potency [6] | Potency [7] | Potency [8] | Potency [9] | activity (max response) [10] 0.68% | Potency [11]
